The structures appear in SMILES notation. About 83,000 compounds went through this panel and 20% of them were active in at least one assay; those are over-represented in the sample as a whole.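 96-well plates, one dose, 48 hours. Percent growth reported; active if below 10.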 Active and inactive are the calls of the source.

The test system of this assay is MDA-MB-468 breast. As to the kind of experiment: NCI-60 one-dose screen, 48 h (100 = growth as untreated, 0 = no growth, -100 = all killed). The conditions noted are these: 10 µM unless noted.
With `Cc1ccc(C)c(S(=O)(=O)NC2c3ccccc3Oc3ccccc32)c1`, the growth is 85% (inactive).
Take `O=C(O)C(CCc1ccccc1)NCc1ccccc1` (stereo not given): the growth was 108% (inactive).
Turning to `COc1cc2cn3c4ccc(O)cc4[nH]c(=O)c3c2cc1OC`, the growth is -27.4% (active).
On to `COc1ccc(C(=O)C(Br)C(Br)C(=O)O)cc1` (stereo not given), for which the growth is 93% (inactive).
For `COc1ccc2c(c1)OC1=C(C(=O)OC1)C2c1cc(OC)c(OC)c(OC)c1` (stereo not given), the growth is -5.94% (active).
As for `COC(=O)N[C@H]1CCc2cc(OC)c(OC)c(OC)c2-c2ccc(SC)c(=O)cc21`, the growth was -32% (active).
In the case of `CCCCCCCCN1C(=O)/C(=c2\sc3n(c2=O)C2C(NN=3)N(CC)C(=O)N2CC)c2ccccc21` (stereo not given), the growth was 68.3% (inactive).
Regarding `CC(C)c1ccc(C(=O)Nc2sc3c(c2C#N)CCC(=O)C3)cc1`, the growth was -45.7% (active).
Take `COc1ccc(C(=O)c2cc3c(N)c(C(=O)Nc4ccc(Cl)cc4)sc3nc2C)cc1`: the growth is 76.7% (inactive).
In the case of `COc1cc(OC)c2cc(C(=O)O)c(=O)oc2c1`, the growth was 99.9% (inactive).
For `COc1ccc(Oc2nc(Nc3ccc(N4CCOCC4)cc3)ncc2NC(=O)Nc2cc(OC)cc(OC)c2)cc1`, the growth was 25.3% (inactive).
On to `CC(=O)Nc1c(C)cc(C)cc1C`, for which the growth is 108% (inactive).
As to `O=C(O)c1ccc([N+](=O)[O-])cc1S(=O)(=O)O`, the growth is 98.6% (inactive).
With `COc1ccc(NC(=O)[C@@H]2C[C@H]2c2ccccc2)c(C(N)=O)c1`, the growth was 101% (inactive).
Consider `O=C(c1ccc(O)cc1)C1[C@H](c2ccc(Cl)cc2)[C@@H](c2ccccc2)NC12C(=O)Nc1ccc(Cl)cc12` (stereo not given in full), for which the growth is 39.4% (inactive).

(Values after PubChem BioAssay (NCI).)
